# Data as given in PubChem BioAssay (Tox21).
# Results filed as inconclusive are left out. Where a call stands in place of a potency, no number is given. Activity calls are given as the source filed them. Unless noted, calls come from the whole dose curve.
# Experiments:
# [1] = Nuclear factor erythroid 2-related factor 2/antioxidant responsive element (Nrf2/ARE) small molecule agonists: qHTS cell viability counter screen in human keratinocytes (AID 1919968; active = well fitted curve in the direction sought with a large enough effect in the repeat runs; an effect the other way counts as inactive or inconclusive; note: nearly all actives have a fitted effect of over 55% in size; note: potency is the fitted concentration of half-maximal effect)
# Method in brief: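 Parallel cytotoxicity read: KeratinoSens HaCaT cells, compound treatment 23 h, viability by CellTiter-Fluor fluorescence 1 h post-reagent.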
# [2] = Nuclear factor erythroid 2-related factor 2/antioxidant responsive element (Nrf2/ARE) small molecule agonists: luciferase reporter gene qHTS assay in human keratinocytes (AID 1919969); note: nearly all actives have a fitted effect of over 35% in size; note: potency is the fitted concentration of half-maximal effect
# [3] = molecular target: Gonadotropin-releasing hormone receptor (Homo sapiens) (UniProt P30968); test: Human gonadotropin-releasing hormone receptor (GnRHR) small molecule agonists, calcium flux assay in GnRHR-HEK293 cells (AID 1920063); note: nearly all actives have a fitted effect of over 35% in size
# Method in brief: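 Calcium flux, agonist mode, human GnRHR stably integrated in HEK293; dye 1 h at 37 C before compound; Ex/Em=480/540 kinetic read, 3 min; 15 concentrations, triplicate.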
# [4] = molecular target: KiSS-1 receptor (Homo sapiens) (UniProt Q969F8); test: Human kisspeptin (KISS1R) small molecule agonists, calcium flux assay in KISS1R-HEK293 cells (AID 1920064; active = well fitted curve in the direction sought with a large enough effect in the repeat runs; an effect the other way counts as inactive or inconclusive)
# Method in brief: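 Triplicate 15-concentration series were applied to dye-loaded human KISS1R HEK293 cells, and agonist-evoked calcium fluorescence was captured for 3 min.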
# [5] = G protein-coupled receptor (GPCR) small molecule agonists, calcium flux assay: HEK293 wild type cell line counter screen (AID 1920065)
# Method in brief: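 Non-specific calcium responders were flagged by adding DMSO-dissolved compounds to dye-loaded cells and reading 480/540 nm fluorescence each second for 3 min; ATP served as positive control.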
# [6] = p53 small molecule agonists, cell-based qHTS assay with human liver microsomes (AID 1963577); note: potency is the fitted concentration of half-maximal effect
# Method in brief: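 p53RE-bla cells, 4,000/well, compound added after 5 h, with human liver microsomes 0.5 mg/mL and NADPH 0.5 mg/mL final; 16 h at 37 C, then LiveBLAzer 2 h RT, fluorescence.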
# [7] = p53 small molecule agonists, cell-based qHTS assay with human liver microsomes: qHTS cell viability counter screen (AID 1963579); note: nearly all actives have a fitted effect of over 45% in size
# Method in brief: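 p53RE-bla cells, 4,000/well, dosed 5 hours after plating, with human liver microsomes (0.5 mg/mL final) plus NADPH (0.5 mg/mL final), 16 hours at 37 C. Viability read as CellTiter-Glo luminescence after 30 min at room temperature.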
# [8] = p53 small molecule agonists, cell-based qHTS assay with rat liver microsomes: qHTS cell viability counter screen (AID 1963580); note: nearly all actives have a fitted effect of over 45% in size
# Method in brief: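 After the beta-lactamase ratio was read, CellTiter-Glo was added to the same wells and luminescence measured at 30 min; cells had been treated 16 h at 37 C with compounds, rat liver microsomes and NADPH (0.5 mg/mL final each).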
# [9] = p53 small molecule agonists, cell-based qHTS assay: qHTS cell viability counter screen (AID 1963581); note: nearly all actives have a fitted effect of over 45% in size; note: potency is the fitted concentration of half-maximal effect
# Method in brief: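 Multiplexed with the reporter read, a CellTiter-Glo step (30 min, room temperature) gauges ATP-based viability of HCT-116 p53RE-bla cells after 16 h compound incubation at 37 C.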
# [10] = p53 small molecule agonists, cell-based qHTS assay (AID 1963582; active = well fitted activation curve with a large enough effect in the signal ratio in the repeat runs, not every such curve was filed as active; the % refers to the signal ratio)
# Method in brief: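 Beta-lactamase reporter cells (p53RE-bla) treated with compounds for 16 h at 37 C; FRET substrate, 2 h, room temperature; fluorescence intensity.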
# [11] = molecular target: 5-hydroxytryptamine receptor 2A (Homo sapiens) (UniProt P28223); test: 5-hydroxytryptamine receptor 2A (HTR2A) small molecule antagonists, cell-based qHTS assay (AID 1963586); note: nearly all actives have a fitted effect of over 45% in size; note: potency is the fitted concentration of half-maximal effect
# Method in brief: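 CHO cells stably expressing human HTR2A were plated for 18 h at 37 C, then loaded with calcium dye for 1 h. Compounds were preincubated 5 min at room temperature before DOI (4 nM solution) was added. Kinetic fluorescence was read for 3 min.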
# [12] = molecular target: 5-hydroxytryptamine receptor 2A (Homo sapiens) (UniProt P28223); test: 5-hydroxytryptamine receptor 2A (HTR2A) small molecule agonists, cell-based qHTS assay (AID 1963587); note: nearly all actives have a fitted effect of over 30% in size; note: potency is the fitted concentration of half-maximal effect
# Method in brief: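 CHO cells stably expressing human HTR2A, plated 18 h, loaded with calcium dye 1 h at 37 C. Agonist mode: compounds added and intracellular calcium fluorescence recorded kinetically for 2 min at 1 sec intervals.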
# [13] = molecular target: Muscarinic acetylcholine receptor M1 (Homo sapiens) (UniProt P11229); test: Cholinergic receptor muscarinic 1 (CHRM1) small molecule antagonists, cell-based qHTS assay (AID 1963588); note: nearly all actives have a fitted effect of over 40% in size
# Method in brief: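 Compounds were tested at 15 concentrations in three independent runs. Dye-loaded CHRM1-CHO cells were exposed 5 min at room temperature before stimulation by acetylcholine added at 50nM. Intracellular calcium was read kinetically on FDSS for 3 min.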
# [14] = molecular target: Muscarinic acetylcholine receptor M1 (Homo sapiens) (UniProt P11229); test: Cholinergic receptor muscarinic 1 (CHRM1) small molecule agonists, cell-based qHTS assay (AID 1963589); note: nearly all actives have a fitted effect of over 35% in size
# Method in brief: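 qHTS, 15-point titration, 3 independent runs: compounds pin-transferred onto dye-loaded CHRM1-CHO cells (human M1), calcium fluorescence followed every second to detect agonism.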
# [15] = cAMP Responsive Elements (CRE) small molecule agonists, cell-based qHTS assay (AID 1963590)
# Method in brief: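 Quantitative HTS for CRE agonists: HEK 293T CRE-bla cells, overnight plating, 3 h compound incubation at 37 C/5% CO2, then 2 h room-temperature LiveBLAzer B/G FRET substrate loading.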
# [16] = molecular target: Beta-2 adrenergic receptor (Homo sapiens) (UniProt P07550); test: Adrenergic beta2 receptor (ADRB2) small molecule antagonists, cell-based qHTS assay (AID 1963592); note: series mostly up to about 92 µM; nearly all actives have a fitted effect of over 50% in size
# Method in brief: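 Assay format: CHO-ADRB2 cells, 18-20hr seeding at 37C/5% CO2, then compound plus 1nM isoproterenol agonist mix for 0.5hr RT. Homogeneous time-resolved fluorescence cAMP detection after 1hr, expressed as 665/615 nm ratio.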
# [17] = molecular target: D(2) dopamine receptor (Homo sapiens) (UniProt P14416); test: Dopamine D2 receptor (DRD2) small molecule agonists, cell-based qHTS assay (AID 1963594); note: nearly all actives have a fitted effect of over 35% in size
# Method in brief: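 HEK293 cells stably expressing human DRD2, pre-treated with PDE inhibitor Ro20-1724 (0.1 mM final) and compound 10 min at room temperature, then stimulated with NKH477 (200nM […]) for 30 min. cAMP read by HTRF (665/620 nm).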
# [18] = molecular target: D(2) dopamine receptor (Homo sapiens) (UniProt P14416); test: Dopamine D2 receptor (DRD2) small molecule antagonists, cell-based qHTS assay (AID 1963595; active = well fitted inhibition curve with a large enough effect in the signal ratio in the repeat runs, with a control signal flat; the % refers to the signal ratio)
# Method in brief: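 HEK293 cells stably expressing DRD2 were preincubated with 0.1 mM Ro20-1724, then with compound for 10 min at room temperature. Cells were stimulated with 200 nM NKH477 plus 12 nM quinpirole for 30 min, and cAMP was read by HTRF.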
# [19] = p53 small molecule agonists, cell-based qHTS assay with rat liver microsomes (AID 1963578)
# Method in brief: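 p53RE-bla cells, 4,000/well, pre-incubated 5 h, then given compounds plus rat liver microsomes (0.5 mg/mL final) and NADPH (0.5 mg/mL final). Incubation 16 h at 37 C; beta-lactamase reporter read by LiveBLAzer fluorescence after 2 h at room temperature.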
# [20] = cAMP Responsive Elements (CRE) small molecule antagonists, cell-based qHTS assay (AID 1963591; active = well fitted inhibition curve with a large enough effect in the signal ratio in the repeat runs, not every such curve was filed as active; the % refers to the signal ratio; note: potency is the fitted concentration of half-maximal effect)
# Method in brief: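 Fluorescence intensity from cleaved LiveBLAzer B/G substrate (2 h, room temperature) quantified CRE-bla activity in HEK 293T cells exposed 3 h to compound with 0.25 uM final NKH477.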
# Sequence of KiSS-1 receptor (Homo sapiens) (Q969F8 whole entry, looked up): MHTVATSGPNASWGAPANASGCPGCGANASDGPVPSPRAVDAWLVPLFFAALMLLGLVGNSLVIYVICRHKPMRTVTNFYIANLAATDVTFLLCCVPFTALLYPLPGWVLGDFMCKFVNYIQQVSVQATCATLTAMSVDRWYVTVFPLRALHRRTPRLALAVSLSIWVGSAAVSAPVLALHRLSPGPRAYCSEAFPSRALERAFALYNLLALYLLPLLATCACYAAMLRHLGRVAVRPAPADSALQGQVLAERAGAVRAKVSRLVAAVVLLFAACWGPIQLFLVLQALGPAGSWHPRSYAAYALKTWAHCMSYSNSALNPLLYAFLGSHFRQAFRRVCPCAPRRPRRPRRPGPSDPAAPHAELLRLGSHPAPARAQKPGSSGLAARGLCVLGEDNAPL
# Sequence of Beta-2 adrenergic receptor (Homo sapiens) (P07550 whole entry, looked up): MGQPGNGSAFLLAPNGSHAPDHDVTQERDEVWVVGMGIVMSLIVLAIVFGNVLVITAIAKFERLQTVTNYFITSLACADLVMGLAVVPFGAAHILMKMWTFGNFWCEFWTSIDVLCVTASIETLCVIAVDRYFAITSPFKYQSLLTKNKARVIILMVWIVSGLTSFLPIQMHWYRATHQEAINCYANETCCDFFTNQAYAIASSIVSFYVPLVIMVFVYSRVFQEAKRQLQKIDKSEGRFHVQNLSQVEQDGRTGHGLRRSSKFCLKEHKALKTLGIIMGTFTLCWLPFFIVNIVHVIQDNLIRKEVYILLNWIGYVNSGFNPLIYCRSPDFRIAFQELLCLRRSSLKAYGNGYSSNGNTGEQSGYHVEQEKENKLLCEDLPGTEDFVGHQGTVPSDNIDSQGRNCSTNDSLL
# Sequence of D(2) dopamine receptor (Homo sapiens) (P14416 whole entry, looked up): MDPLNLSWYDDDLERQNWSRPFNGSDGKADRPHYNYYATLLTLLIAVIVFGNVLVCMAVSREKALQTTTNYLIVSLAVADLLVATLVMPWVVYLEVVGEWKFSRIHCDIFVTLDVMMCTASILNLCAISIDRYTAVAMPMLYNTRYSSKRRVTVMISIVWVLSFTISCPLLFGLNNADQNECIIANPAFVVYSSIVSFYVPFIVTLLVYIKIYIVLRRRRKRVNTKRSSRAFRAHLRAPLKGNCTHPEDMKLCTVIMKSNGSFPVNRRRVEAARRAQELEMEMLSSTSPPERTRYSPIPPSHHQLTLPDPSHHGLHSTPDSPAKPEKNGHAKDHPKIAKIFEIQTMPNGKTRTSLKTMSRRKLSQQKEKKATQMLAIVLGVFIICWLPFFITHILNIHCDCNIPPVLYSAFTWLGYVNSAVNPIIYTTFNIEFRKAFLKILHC
# Sequence of Muscarinic acetylcholine receptor M1 (Homo sapiens) (P11229 whole entry, looked up): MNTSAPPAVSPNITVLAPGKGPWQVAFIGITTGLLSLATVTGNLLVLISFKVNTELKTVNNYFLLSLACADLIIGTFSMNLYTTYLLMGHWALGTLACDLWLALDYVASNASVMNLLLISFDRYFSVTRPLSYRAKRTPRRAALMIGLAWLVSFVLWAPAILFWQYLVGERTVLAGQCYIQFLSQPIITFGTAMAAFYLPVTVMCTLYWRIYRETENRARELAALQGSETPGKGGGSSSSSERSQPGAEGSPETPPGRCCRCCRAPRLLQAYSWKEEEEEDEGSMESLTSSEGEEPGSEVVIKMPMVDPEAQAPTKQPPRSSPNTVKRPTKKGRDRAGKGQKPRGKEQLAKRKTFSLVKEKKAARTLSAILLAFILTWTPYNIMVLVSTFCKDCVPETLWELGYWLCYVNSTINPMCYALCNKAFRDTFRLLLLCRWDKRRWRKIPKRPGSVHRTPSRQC
# Sequence of Gonadotropin-releasing hormone receptor (Homo sapiens) (P30968 whole entry, looked up): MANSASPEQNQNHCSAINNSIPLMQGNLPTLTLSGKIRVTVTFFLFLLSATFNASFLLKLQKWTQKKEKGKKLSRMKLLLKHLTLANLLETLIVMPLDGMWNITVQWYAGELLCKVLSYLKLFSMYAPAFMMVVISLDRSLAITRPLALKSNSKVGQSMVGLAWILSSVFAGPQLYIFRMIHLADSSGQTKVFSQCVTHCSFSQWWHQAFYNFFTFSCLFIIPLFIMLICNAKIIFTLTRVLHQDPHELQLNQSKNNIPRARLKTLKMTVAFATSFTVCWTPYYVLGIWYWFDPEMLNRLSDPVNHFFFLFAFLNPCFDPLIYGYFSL
# Sequence of 5-hydroxytryptamine receptor 2A (Homo sapiens) (P28223 whole entry, looked up): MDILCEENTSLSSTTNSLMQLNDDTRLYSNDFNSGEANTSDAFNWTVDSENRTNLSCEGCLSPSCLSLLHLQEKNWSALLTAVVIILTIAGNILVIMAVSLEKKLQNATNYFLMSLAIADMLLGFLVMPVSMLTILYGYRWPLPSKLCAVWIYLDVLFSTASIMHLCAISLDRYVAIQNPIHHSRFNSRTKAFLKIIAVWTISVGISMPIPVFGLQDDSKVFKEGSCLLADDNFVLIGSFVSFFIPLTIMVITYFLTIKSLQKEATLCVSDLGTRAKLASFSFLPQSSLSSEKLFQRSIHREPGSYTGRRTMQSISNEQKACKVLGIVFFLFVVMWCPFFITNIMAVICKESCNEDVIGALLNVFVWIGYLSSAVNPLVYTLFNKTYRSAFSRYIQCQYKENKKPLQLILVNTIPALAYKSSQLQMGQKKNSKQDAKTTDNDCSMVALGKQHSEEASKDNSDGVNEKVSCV
SMILES,Potency [1],Potency [2],Potency [3],Potency [4],Potency [5],Potency [6],Potency [7],Potency [8],Potency [9],Potency [10],Potency [11],Potency [12],Potency [13],Potency [14],Potency [15],Potency [16],Potency [17],Potency [18],Potency [19],Potency [20]
C=CC(=O)N(C)C,inactive,inactive,inactive,inactive,inactive,inactive,inactive,inactive,inactive,inactive,inactive,inactive,inactive,inactive,inactive,inactive,inactive,inactive,,
CC1Sc2c(C(=O)O)c(=O)c3cc(F)c(N4CCNCC4)cc3n21 (configuration not stated),inactive,inactive,inactive,inactive,inactive,inactive,inactive,inactive,inactive,inactive,inactive,inactive,inactive,inactive,,,inactive,inactive,,
Cc1cc(C(C)(C)c2ccc(O)c(C)c2)ccc1O,58.2 µM (active),inactive,inactive,inactive,inactive,inactive,,,inactive,,35.7 µM (active),52.3 µM (active),inactive,inactive,,inactive,inactive,inactive,inactive,
O=C(O)CCCCCCNC1c2ccccc2CCc2ccccc21,inactive,inactive,inactive,inactive,inactive,inactive,,inactive,,,inactive,inactive,,inactive,inactive,inactive,inactive,,inactive,
OP(O)c1ccccc1,inactive,inactive,inactive,inactive,inactive,inactive,inactive,inactive,inactive,inactive,inactive,inactive,inactive,inactive,inactive,inactive,,inactive,,
O=[N+]([O-])c1ccc2ccc3cccc4ccc1c2c34,inactive,61.1 µM (active),inactive,inactive,inactive,inactive,inactive,inactive,inactive,inactive,inactive,inactive,inactive,inactive,inactive,inactive,inactive,inactive,,
O=C(Nc1ccc2[nH]ccc2c1)c1cc2cc(F)ccc2n1Cc1cccc(F)c1,24.3 µM (active),inactive,inactive,inactive,inactive,inactive,,inactive,,,,inactive,inactive,inactive,inactive,inactive,inactive,inactive,inactive,61.1 µM (active)
OC(c1ccc(F)cc1)(c1cncnc1)c1ccccc1Cl (configuration not stated),inactive,inactive,inactive,inactive,inactive,inactive,inactive,inactive,inactive,inactive,inactive,inactive,inactive,inactive,inactive,inactive,inactive,inactive,,inactive
CNC(=O)Oc1ccc(N(C)C)c(C)c1,inactive,24.3 µM (active),inactive,inactive,inactive,10.2 µM (active),inactive,inactive,inactive,inactive,inactive,inactive,inactive,inactive,inactive,inactive,inactive,inactive,,
COc1ccc2c(c1OC)CN1CCc3cc4c(cc3C1C2)OCO4 (configuration not stated),inactive,inactive,inactive,inactive,inactive,inactive,inactive,inactive,inactive,inactive,inactive,inactive,inactive,inactive,,,,inactive,,
II,inactive,inactive,inactive,inactive,inactive,inactive,inactive,inactive,inactive,inactive,inactive,,inactive,inactive,,inactive,inactive,,,inactive
CCN1CCC2(CC1)COc1cc3c(cc12)N(C(=O)c1ccc(-c2ccc(-c4nnc(C)o4)cc2C)cc1)CC3,25.2 µM (active),inactive,inactive,inactive,inactive,inactive,,,42.2 µM (active),,inactive,,,inactive,,inactive,inactive,inactive,inactive,
CSSC,inactive,31 µM (active),inactive,inactive,inactive,inactive,,inactive,,inactive,,inactive,inactive,inactive,,inactive,inactive,inactive,inactive,inactive
O=[Se]=O,inactive,inactive,inactive,inactive,inactive,inactive,,inactive,inactive,,inactive,inactive,inactive,inactive,,inactive,inactive,inactive,inactive,
